Assay results reported in PubChem BioAssay AID1159580 (chemical genetic matrix, 2015).
“And” between values parts separate entries of the source, which are not always exact repeats. Equal entries are not always repeated. Among all 5,500 compounds or so, about 2,000 (36%) were called active. Another 18% or so got no clear call; they are omitted. No stated cut-off is given here; in the data, active means normalized growth mostly below about 0.91 (no sharp cut-off); inconclusive means no clear call, values can overlap the other calls; inactive means mostly above about 0.92. Some of the results follow.

Experiment: chemical genetic growth profiling, strain panel (AID 1159580);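 further: tested at 20 µM; growth read once vehicle control cultures reached saturation at 30 °C; 1 = growth at the plate median or of vehicle wells; lower values mean less growth of the strain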
Details: growth OD

Measured: normalized growth

CS(=O)(=O)Nc1ccc([N+](=O)[O-])cc1Oc1ccccc1
inactive: S. cerevisiae deletion strains, locus YJR066W, strain TOR1, hits give low values 0.962 | S. cerevisiae deletion strains, locus YJR075W, strain HOC1, hits give low values 1 | S. cerevisiae deletion strains, locus YKL009W, strain mrt4, hits give low values 0.944 | S. cerevisiae deletion strains, locus YKL068W, hits give low values 0.988 | S. cerevisiae deletion strains, locus YKL085W, strain MDH1 (second series), hits give low values 0.99 | S. cerevisiae deletion strains, locus YKL085W, strain MDH1, hits give low values 0.99 | S. cerevisiae deletion strains, locus YKL160W, strain elf1, hits give low values 0.987 | S. cerevisiae deletion strains, locus YKL190W, strain CNB1, hits give low values 0.983 | S. cerevisiae deletion strains, locus YKR001C, strain vps1, hits give low values 0.938 | S. cerevisiae deletion strains, locus YKR026C, strain gcn3, hits give low values 0.987 | S. cerevisiae deletion strains, locus YKR091W, strain srl3, hits give low values 0.993 | S. cerevisiae deletion strains, locus YLL001W, strain dnm1, hits give low values 0.975 | S. cerevisiae deletion strains, locus YLL026W, hits give low values 0.993 | S. cerevisiae deletion strains, locus YLL041C, strain sdh2, hits give low values 0.995 | S. cerevisiae deletion strains, locus YLR027C, strain aat2, hits give low values 1 | S. cerevisiae deletion strains, locus YLR039C, strain RIC1, hits give low values 0.839 | S. cerevisiae deletion strains, locus YLR058C, strain SHM2, hits give low values 0.966 | S. cerevisiae deletion strains, locus YLR102C, strain apc9, hits give low values 0.984 | S. cerevisiae deletion strains, locus YLR113W, strain HOG1, hits give low values 1.03 | S. cerevisiae deletion strains, locus YLR221C, strain rsa3, hits give low values 0.994 | S. cerevisiae deletion strains, locus YLR258W, strain gsy2, hits give low values 0.988 | S. cerevisiae deletion strains, locus YLR262C, strain YPT6 (second series), hits give low values 0.889 | S. cerevisiae deletion strains, locus YLR262C, strain YPT6, hits give low values 0.75 | S. cerevisiae deletion strains, locus YLR268W, strain sec22, hits give low values 0.958 | S. cerevisiae deletion strains, locus YLR320W, strain mms22, hits give low values 0.994 | S. cerevisiae deletion strains, locus YLR330W, strain CHS5, hits give low values 0.993 | S. cerevisiae deletion strains, locus YLR342W, strain FKS1 (second series), hits give low values 1.08 | S. cerevisiae deletion strains, locus YLR342W, strain FKS1, hits give low values 0.997 | S. cerevisiae deletion strains, locus YLR357W, strain rsc2, hits give low values 0.986 | S. cerevisiae deletion strains, locus YLR370C, strain arc18, hits give low values 0.999 | S. cerevisiae deletion strains, locus YLR371W, strain rom2, hits give low values 0.984 | S. cerevisiae deletion strains, locus YLR384C, strain iki3, hits give low values 0.991 | S. cerevisiae deletion strains, locus YLR418C, strain cdc73, hits give low values 1.01 | S. cerevisiae deletion strains, locus YML016C, strain PPZ1, hits give low values 0.989 | S. cerevisiae deletion strains, locus YML032C, strain rad52, hits give low values 0.958 | S. cerevisiae deletion strains, locus YML120C, strain ndi1, hits give low values 0.993 | S. cerevisiae deletion strains, locus YML124C, strain tub3, hits give low values 0.982 | S. cerevisiae deletion strains, locus YMR058W, strain fet3, hits give low values 0.993 | S. cerevisiae deletion strains, locus YMR078C, strain ctf18, hits give low values 0.975 | S. cerevisiae deletion strains, locus YMR125W, strain sto1, hits give low values 0.984 | S. cerevisiae deletion strains, locus YMR129W, hits give low values 0.983 | S. cerevisiae deletion strains, locus YMR205C, strain PFK2, hits give low values 0.974 | S. cerevisiae deletion strains, locus YMR223W, strain ubp8, hits give low values 0.993 | S. cerevisiae deletion strains, locus YMR231W, strain pep5, hits give low values 1 | S. cerevisiae deletion strains, locus YMR307W, strain GAS1, hits give low values 1.05 and 0.989 | S. cerevisiae deletion strains, locus YNL067W, strain RPL9B, hits give low values 0.953 | S. cerevisiae deletion strains, locus YNL071W, strain lat1, hits give low values 1 | S. cerevisiae deletion strains, locus YNL128W, strain TEP1, hits give low values 0.981 and 0.986 | S. cerevisiae deletion strains, locus YNL175C, strain NOP13, hits give low values 0.995 | S. cerevisiae deletion strains, locus YNL183C, strain NPR1, hits give low values 0.943 | S. cerevisiae deletion strains, locus YNL197C, strain WHI3, hits give low values 0.99 | S. cerevisiae deletion strains, locus YNL209W, strain ssb2, hits give low values 0.994 | S. cerevisiae deletion strains, locus YNL224C, strain SQS1, hits give low values 1 | S. cerevisiae deletion strains, locus YNL233W, strain BNI4, hits give low values 0.927 | S. cerevisiae deletion strains, locus YNL248C, strain rpa49, hits give low values 1 | S. cerevisiae deletion strains, locus YNL250W, strain rad50, hits give low values 0.999 | S. cerevisiae deletion strains, locus YNL271C, strain bni1, hits give low values 0.972 | S. cerevisiae deletion strains, locus YNL298W, strain CLA4, hits give low values 0.966 | S. cerevisiae deletion strains, locus YNL307C, strain MCK1, hits give low values 0.966 | S. cerevisiae deletion strains, locus YNL322C, strain KRE1 (second series), hits give low values 0.994 | S. cerevisiae deletion strains, locus YNL322C, strain KRE1, hits give low values 0.986 and 1.01 | S. cerevisiae deletion strains, locus YNR049C, strain mso1, hits give low values 0.99 | S. cerevisiae deletion strains, locus YNR052C, strain pop2, hits give low values 0.976 | S. cerevisiae deletion strains, locus YOL006C, strain TOP1, hits give low values 0.841 | S. cerevisiae deletion strains, locus YOL012C, strain htz1 1.03 | S. cerevisiae deletion strains, locus YOL147C, strain pex11, hits give low values 0.98 | S. cerevisiae deletion strains, locus YOR001W, strain rrp6, hits give low values 0.99 | S. cerevisiae deletion strains, locus YOR061W, strain CKA2, hits give low values 0.964 | S. cerevisiae deletion strains, locus YOR069W, strain VPS5, hits give low values 0.994 | S. cerevisiae deletion strains, locus YOR070C, strain gyp1, hits give low values 0.986 | S. cerevisiae deletion strains, locus YOR080W, strain dia2, hits give low values 0.991 | S. cerevisiae deletion strains, locus YOR083W, strain WHI5 (second series), hits give low values 0.991 | S. cerevisiae deletion strains, locus YOR083W, strain WHI5, hits give low values 0.986 | S. cerevisiae deletion strains, locus YOR106W, strain vam3, hits give low values 1.01 | S. cerevisiae deletion strains, locus YOR136W, strain idh2, hits give low values 0.977 | S. cerevisiae deletion strains, locus YOR144C, strain elg1, hits give low values 0.981 | S. cerevisiae deletion strains, locus YOR184W, strain ser1, hits give low values 0.951 | S. cerevisiae deletion strains, locus YOR231W, strain MKK1, hits give low values 1.06 | S. cerevisiae deletion strains, locus YOR265W, strain rbl2, hits give low values 1.01 | S. cerevisiae deletion strains, locus YOR270C, strain vph1, hits give low values 0.97 | S. cerevisiae deletion strains, locus YOR290C, strain snf2, hits give low values 0.954 | S. cerevisiae deletion strains, locus YOR316C, strain cot1, hits give low values 0.961 | S. cerevisiae deletion strains, locus YPL051W, strain arl3, hits give low values 0.993 | S. cerevisiae deletion strains, locus YPL055C, strain LGE1, hits give low values 0.879 | S. cerevisiae deletion strains, locus YPL078C, strain atp4, hits give low values 0.994 | S. cerevisiae deletion strains, locus YPL106C, strain sse1, hits give low values 0.991 | S. cerevisiae deletion strains, locus YPL240C, strain hsp82, hits give low values 0.978 | S. cerevisiae deletion strains, locus YPL241C, strain CIN2, hits give low values 1.01 | S. cerevisiae deletion strains, locus YPL256C, strain CLN2, hits give low values 1.03 | S. cerevisiae deletion strains, locus YPR119W, strain clb2, hits give low values 0.973 | S. cerevisiae deletion strains, locus YPR141C, strain kar3, hits give low values 0.973 | S. cerevisiae deletion strains, locus YPR163C, strain tif3, hits give low values 0.988 | S. cerevisiae deletion strains, locus YPR167C, strain met16, hits give low values 0.986 | S. cerevisiae deletion strains, strain wtn01, hits give low values 0.968 | S. cerevisiae strains, strain wild type, hits give low values 0.978
